Reference: PubChem BioAssay AID463173 (ICCB-Longwood Screening Facility, Harvard Medical School, 2010)
The campaign covered roughly 52,000 compounds. About 4,300 (8.3%) were called active. Rule as the data show it: active = survival mostly below about 52% (no sharp cut-off); inactive = mostly above about 56%. The sample as a whole holds a higher share of actives than the screen did.

tested on: DeltatarO mutant; test: S. aureus survival, RN4220 and DeltatarO strains – OD600, teichoic acid synthesis inhibitors, primary screen (AID 463173); conditions: S. aureus RN4220 wild type/DeltatarO growth, OD600, 18 h, stronger effect = lower value, screened at 18.75 µg/mL (by protocol)

SMILES	survival
CCCN(C(=O)COc1cc(=O)n(CC)c2ccccc12)c1ccc(C(C)C)cc1	-22% (active)
COc1cc2c(cc1OC)C(COc1ccc(C(C)C)cc1)N(C(=O)COc1ccccc1)CC2 (configuration not stated)	101% (inactive)
CCc1ccc(NC(=O)CSC2=Nc3ccccc3C3=NC(CC(=O)NCc4ccc5c(c4)OCO5)C(=O)N23)cc1 (configuration not stated)	107% (inactive)
COc1cc(/C=C(\C#N)c2nc3ccccc3[nH]2)ccc1OCc1ccc(F)cc1	70% (inactive)
COc1ccc(CNC(=O)c2ccc(CSc3nc4ccncc4n3Cc3ccccc3F)cc2)cc1	62% (inactive)
CCN(C(=O)C1CCN(S(=O)(=O)c2c(C)noc2/C=C/c2ccc(C)cc2)CC1)c1cccc(C)c1	84% (inactive)
O=C(NCc1ccco1)C1CCN(C(=O)N2CCOc3ccccc32)CC1	80% (inactive)
CCOc1ccc(NC(=O)CSc2nnc(-c3ccc(OCC)cc3)o2)cc1	94% (inactive)
CC1=C(C(=O)Nc2ccccc2Br)C2(CCC(C)CC2)OC1=O (configuration not stated)	83% (inactive)
CCOC(=O)C1CCN(C(=O)CN(c2cc(Cl)ccc2OC)S(C)(=O)=O)CC1	95% (inactive)
COc1ccc(N2CCN(CCCNC(=O)c3ccc4nc(Cc5ccccc5)oc4c3)CC2)cc1	93% (inactive)
COc1ccc(CN2CCN(c3ncnc4sc5c(c34)CC(C)CC5)CC2)cc1F (configuration not stated)	83% (inactive)
COC(=O)Cc1c(C)c2cc3c(c(C)c2oc1=O)OCN(CCc1ccc(F)cc1)C3	44% (inactive)
Cc1cccc(N2CCN(C(=O)Cn3nc(C)n4cccc4c3=O)CC2C)c1 (configuration not stated)	90% (inactive)
COc1ccc(CC(=O)Nc2sc3c(c2C(=O)Nc2cccc(C)c2)CCCCC3)cc1	43% (active)
COc1ccc(NC(=O)CSc2nnc(-c3cccs3)o2)cc1	54% (inactive)
COc1ccc(N2CCN(C(=O)CCc3c(C)nc4cc(-c5ccc(OC)cc5OC)nn4c3C)CC2)cc1	104% (inactive)
O=C(Nc1nc2n(n1)C(c1ccc(F)cc1)C=C(c1ccc(Cl)cc1)N2)c1ccco1 (configuration not stated)	16% (active)
CC(C)Oc1ccc(NC(=O)C2COc3ccccc3O2)cc1 (configuration not stated)	103% (inactive)
CCCCNC(=O)Cn1ncc2c(C)n(Cc3cccc(Cl)c3)c(C)c2c1=O	93% (inactive)
CCCCOC(=O)CSc1ncnc2sc3c(c12)CCC(C)C3 (configuration not stated)	17% (active)
CCn1c(CNC(=O)C23CC4CC(CC(C4)C2)C3)nnc1SCC(=O)Nc1ccc(C)cc1	60% (inactive)
COC(=O)CSc1nnc(COc2cccc3ccccc23)o1	46% (active)
O=C(O)c1ccc(-c2nc3ccccc3[nH]2)cc1	86% (inactive)
CC(C)(C)C1CCc2c(sc(NC(=O)Cn3nnc(-c4ccccc4F)n3)c2C#N)C1 (configuration not stated)	66% (inactive)
CCOCN(C(=O)Cn1c(CC(C)C)nc2ccccc21)c1c(C)cccc1CC	-12% (active)
CCOc1ccc(-n2c(=O)c3c(C)c(C)sc3n(Cc3cc(=O)n4cc(Cl)ccc4n3)c2=O)cc1	69% (inactive)
